GCN5L2 inh = blocks human GCN5L2 histone acetyltransferase; Q92830; GCN5L2 HAT assay, ThioGlo1 CoA-SH fluorescence; Potency, µM (series often up to 58.9 µM), without a hit: top-dose activity change, negative = inhibition, hits mostly inhibitors; 0.21% of 390,000 active; AID 504327; further: on the % scale 0 is the no-effect control and ±100 the full control effect
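Fluorescence readout, Ex340nm/Em540nm: ThioGlo1 (50uM final) reacts with free CoA thiol released as 20nM GCN5L2 acetylates H3(1-25) peptide (75uM) using acetyl-CoA (70uM). Compound and enzyme sat 15 min beforehand; 20 min room-temperature reaction.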
TrxR1 inh = inhibitors of rat thioredoxin reductase 1. AID 588453. recombinant rTrxR1, NADPH fluorescence consumption, selenite substrate. O89049. 1% of 390,000 active. Potency, µM (titrated, usually from 114 µM), for inactives: at the top dose activity change, negative = inhibition, usual class: inhibitors; further: on the % scale 0 is the no-effect control and ±100 the full control effect; nearly all actives have a fitted effect of over 65% in size
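Rat TrxR1 (90 nM in the dispensed reagent) was pre-reduced with 400 uM NADPH for 5 min at room temperature, then incubated with compound for 15 min. After 400 uM selenite was added, NADPH fluorescence (Ex 340/Em 450 nm) was followed for 8 min.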
VDR inhibitor = blocks the human vitamin D receptor. P11473. VDR-SRC2-3 peptide fluorescence polarization, 2 h. Potency, µM, for the others: max response, negative = inhibition, actives largely listed as inhibitors. 0.93% of 400,000 active. AID 504847; further: on the % scale 0 is the no-effect control and ±100 the full control effect
Target sequence (P11473 whole entry, looked up): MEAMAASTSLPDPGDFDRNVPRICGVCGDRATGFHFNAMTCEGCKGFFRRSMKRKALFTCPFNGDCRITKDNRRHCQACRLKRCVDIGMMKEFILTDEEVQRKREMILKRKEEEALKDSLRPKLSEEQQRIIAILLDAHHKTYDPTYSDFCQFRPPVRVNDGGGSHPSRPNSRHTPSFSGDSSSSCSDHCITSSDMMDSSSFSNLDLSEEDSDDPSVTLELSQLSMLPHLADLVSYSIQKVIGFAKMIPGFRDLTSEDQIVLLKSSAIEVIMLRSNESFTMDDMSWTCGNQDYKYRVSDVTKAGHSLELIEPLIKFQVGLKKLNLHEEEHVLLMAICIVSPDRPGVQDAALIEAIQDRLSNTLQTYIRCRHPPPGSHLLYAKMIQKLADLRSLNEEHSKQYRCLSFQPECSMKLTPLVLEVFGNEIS
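Reagent solutions, kept cold and dark, are dispensed first; compounds are then pinned in at 23 nl, plates briefly spun, and incubated 2 h at ambient temperature. Inhibition of VDR–SRC2-3 peptide binding is read by fluorescence polarization.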
TrxR1 substrate = is turned over as a substrate by rat TrxR1 | 0.01% of 390,000 active | O89049 | purified TrxR1 substrate turnover, NADPH consumption readout | Potency, µM (titrated, usually from 114 µM), without a hit: top-dose activity change, negative = substrate turnover; further: on the % scale 0 is the no-effect control and ±100 the full control effect; nearly all actives have a fitted effect of over 50% in size
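Rat TrxR1, dispensed at 90 nM, was prereduced with 400 uM NADPH (final) for 5 min at ~22 deg C, then incubated with compound 15 min before 400 uM selenite. A first-read NADPH fluorescence drop versus no-compound background flagged substrates.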
VDR confirm = inhibits human vitamin D receptor, primary hit validation; Potency, µM, usual class: inhibitors; 89% of 840 active; shares compounds with VDR inhibitor; VDR-coactivator inhibition assay, qHTS confirmation; AID 602199
VDR FP = blocks human VDR-coactivator binding in fluorescein assay | 48% of 840 active | shares compounds with VDR inhibitor | VDR-coactivator binding, fluorescein fluorescence polarization | Potency, µM (series often up to 57.1 µM), without a hit: at the top dose activity change, negative = inhibition, usual class: inhibitors
VDR bla reporter = inhibits human VDR in beta-lactamase reporter cells. VDR beta-lactamase reporter cells, FRET ratio; cells co-treated with VDR agonist LG190178. shares compounds with VDR inhibitor. Potency, µM (highest dose often 46.1 µM), for the others: top-dose activity change, negative = inhibition, usual class: inhibitors. 23% of 840 active; further: on the % scale 0 is the no-effect control and ±100 the full control effect
VDR cytotox = cell toxicity, VDR inhibitor hit counter-screen; shares compounds with VDR inhibitor; 18% of 840 active; Potency, µM (highest dose often 48.3 µM), for inactives: top-dose activity change, negative = cytotoxicity, actives largely listed as cytotoxic; cytotoxicity counter-screen, cell viability, qHTS;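 further: plate controls were DMSO for no effect and high-concentration cycloheximide for full effect; nearly all actives have a fitted effect of over 75% in size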
* = called active by the depositor; ? = inconclusive; nt = not tested or not shown; [ ] = another dose, or the depositor's remark. This is a sample that favours compounds with a hit; in the whole collection about 1.8% have one here. The call rests on the fitted dose curve; in most records, active means well fitted curve in the direction sought with a large enough effect; inconclusive means small, poorly fitted or top-dose-only effect, or another doubt; inactive means no such curve, though single readings can be large; an effect the other way counts as inactive or inconclusive. Potency means the concentration at half of the fitted maximal effect.

SMILES	GCN5L2 inh	TrxR1 inh	VDR inhibitor	TrxR1 substrate	VDR confirm	VDR FP	VDR bla reporter	VDR cytotox
CC(C)/C=C1\CC/C(=C\c2cccnc2)C1=O	-3.5%	-24.7%	-15.5%	0.3%	nt	nt	nt	nt
Cn1c(=O)[nH]c(=O)c2c1nc(CN1CCN(c3ccccc3)CC1)n2Cc1c(F)cccc1Cl	-6.1%	0.4%	1.1%	-3.3%	nt	nt	nt	nt
CSc1ccc(CCNC(=O)Cn2ncc3c(=O)oc4ccccc4c32)cc1	-0.1%	24.2%	-9.1%	5.7%	nt	nt	nt	nt
CCCC(=O)NC(C)c1nc2ccccc2[nH]1 (configuration not stated)	0.7%	5.5%[57.1 µM]	-12.2%	2.8%[57.1 µM]	nt	nt	nt	nt
CCC(=O)Nc1cccc(C(=O)/C=C/c2cc(Br)ccc2OC)c1	-2.5%	?	?	-10.2%	8.91*	14.1µM*	4.61µM*	?
Nc1c(Cl)cnn(-c2ccccc2)c1=O	nt	24.8%	4.8%	4.0%	nt	nt	nt	nt
CCCCCC(O)c1ccc([C@H]2CCC(=O)[C@@H]2CCCCCCC(=O)O)cc1 (some centres not stated)	30.9%	nt	?	nt	nt	nt	nt	nt
O=C(O)c1ccccc1Cc1ccccc1	-5.8%	nt	3.7%	nt	nt	nt	nt	nt
Nc1nc(SCc2ccccc2[N+](=O)[O-])c2ncn(Cc3ccccc3)c2n1	nt	19.0%	32.8%	-0.6%	nt	nt	nt	nt
C=C(C)Cn1c(SCC(=O)c2ccc(OC)cc2)nc2sc3c(c2c1=O)CCCC3	-16.6%	-24.6%	-7.1%	-12.8%	nt	nt	nt	nt
Cc1ccc(C(=O)/C=C/C(=O)O)cc1	23.8%	2.82µM*	14.1µM*	-4.3%	7.52*	10µM*	20.2%	?
CN(C)CCCNc1cc(N2CCN(C)CC2)ncn1	nt	7.4%	nt	-0.4%	nt	nt	nt	nt
O=C(Nc1ccc(OC(F)F)cc1)c1nc(S(=O)(=O)Cc2ccccc2F)ncc1Cl	nt	3.55µM*	nt	1.2%	6.31*	3.98µM*	16.4µM*	16.8µM*
CCC(C)NC(=O)CSc1nc2cc3c(cc2c(=O)n1Cc1ccc(C(=O)NCCc2ccc(OC)c(OC)c2)cc1)OCO3 (configuration not stated)	-4.1%	8.0%[57.1 µM]	?	0.9%[57.1 µM]	nt	nt	nt	nt
Cc1nc2c(=O)[nH]c(=S)n(C)c2nc1C	?	?	50.1µM*	-19.8%	15*	?	-5.9%	?
OCc1ccccc1N=c1ssnc1Cl	-26.8%	nt	nt	nt	nt	nt	nt	nt
COc1ccccc1CCC(=O)O	nt	4.4%	nt	1.2%	nt	nt	nt	nt
CN(C)S(=O)(=O)c1ccc(C(=O)/C=C/c2cccnc2)cc1	0.3%	8.91µM*	20µM*	3.4%[57.1 µM]	?	?	21.3%	?
Cc1cccc2c1N(Cc1ccccc1OCCC(C)C)C(=O)C2=O	-10.4%	17.0%	22.4µM*	3.2%	22.4*	10µM*	-9.3%	-19.4%
Cc1ccc2c(c1)ncc[n+]2CC(=O)c1ccc(Cl)cc1Cl	nt	-3.1%	nt	-0.3%	nt	nt	nt	nt
O=C(/C=C/c1ccc(Cl)cc1)c1cccnc1	-4.5%	31.6µM*	25.1µM*	-0.3%	5.97*	5.62µM*	22.9%	6.7%
CS(=O)(=O)c1nc(-c2ccccc2)cc(C(F)(F)F)n1	-2.9%	17.8µM*	?	3.5%	8.91*	4.47µM*	18.4µM*	23.8µM*
CC(C)Oc1ccc(C(=O)NC2=NCCS2)cc1	-12.6%	6.0%[57.1 µM]	79.4µM*	4.4%[57.1 µM]	23.8*	?	15.0%	25.3%
Cc1ccc(S(=O)(=O)Oc2ccc(/C=C3\C(=N)N4N=C(S(C)(=O)=O)SC4=NC3=O)cc2)cc1	?	?	50.1µM*	-13.2%	?	3.16µM*	23.8%	?
C[N+](C)(C)c1ccc(/C=C2\C=Cc3ccccc32)cc1	nt	-19.1%	nt	11.5%[0.0914 µM]	nt	nt	nt	nt
SMILES	GCN5L2 inh	TrxR1 inh	VDR inhibitor	TrxR1 substrate	VDR confirm	VDR FP	VDR bla reporter	VDR cytotox
CC1=C(C)CS(=O)N(S(=O)(=O)c2ccccc2)C1 (configuration not stated)	1.2%	31.5%[57.1 µM]	3.16µM*	-1.2%[57.1 µM]	3.77*	?	7.6%	0.5%
CCC(=O)NCCC1CCc2ccc3c(c21)CCO3 (configuration not stated)	-19.4%	nt	2.1%	nt	nt	nt	nt	nt
O=C(/C=C/c1cccnc1)/C=C/c1cccnc1	-10.3%	17.8µM*	12.6µM*	-12.2%	2.67*	-14.1%	5.8µM*	14.6µM*
CC(C)c1ccc(NC(=O)CSc2nnc(-c3ccccc3)n2C)cc1	nt	10.8%	nt	-3.9%	nt	nt	nt	nt
O=C(Nc1ccccc1)c1nc(S(=O)(=O)Cc2ccccc2F)ncc1Cl	nt	?	nt	9.2%	2.51*	2.51µM*	3.26µM*	13.4µM*
O=c1ccc(N=Nc2ccccc2)ccc1O	-1.2%	-31.3%[57.1 µM]	-3.8%	-18.0%[57.1 µM]	nt	nt	nt	nt
CCOC(=O)C1=C(C)N=C2SC(C(=O)OC)=CC(=O)N2C1c1ccc(F)cc1 (configuration not stated)	-9.1%	-8.8%	22.4µM*	-4.2%[57.1 µM]	13.4*	?	14.9%	?
O=C(O)COc1ccc(/C=C/C(=O)c2ccc(C3CCCCC3)cc2)cc1	?	-13.9%	?	-6.6%	7.08*	12.6µM*	?	-8.3%
O=C1c2ccccc2CCC1CNCCc1ccc(O)cc1 (configuration not stated)	2.9%	nt	2.82µM*	nt	14.1*	28.2µM*	?	?
Cn1c(=O)cc(SCC(=O)N2CCN(c3ccccc3F)CC2)c2ccc(Cl)cc21	-9.1%	14.0%	-8.6%	-2.5%	nt	nt	nt	nt
COC(=O)c1c(-c2cccs2)csc1NC(=O)c1ccc(C(C)C)cc1	?	27.5%	?	18.0%	nt	nt	nt	nt
CCOC(=O)c1c2c(n(-c3ccc(OC)cc3)c1C)C(=O)C(=O)c1ccccc1-2	nt	?	17.8µM*	56.2µM*	11.9*	11.2µM*	5.8µM*	6.31µM*
CCOC(=O)COc1ccc(Br)cc1/C=C\c1[nH]c(=O)[nH]c(=O)c1[N+](=O)[O-]	-4.3%	44.7µM*	22.4µM*	-8.8%	4.23*	3.16µM*	?	?
CCCC(=O)OCCNc1cc(Sc2nc3ccccc3[nH]2)c2nonc2c1[N+](=O)[O-]	-11.1%	1µM*	20µM*	-4.2%	8.44*	?	?	23.1µM*
CCOC(=O)c1c(NC(=O)c2ccco2)n(C2CCCCC2)c2nc3ccccc3nc12	-9.4%	?	?	28.1%	3.16*	?	-20.3%	-7.4%
Cc1nc2sc(-c3ccccc3)cc2c(=O)n1/N=C/N(C)C	-12.2%	9.0%	25.0%	0.3%	nt	nt	nt	nt
